Source: PubChem BioAssay (NCI)
This is part of a sample that, as a whole, favours compounds with a hit. Of some 83,000 tested, about 20% had one in any assay.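 Method: cells in 96-well plates; compound added at one concentration; 48 h incubation; percent growth measured; values under 10 scored active.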 Calls of active or inactive are those of the source.

The compounds below were run on SN12C renal (assay: NCI-60 one-dose screen, 48 h (100 = growth as untreated, 0 = no growth, -100 = all killed)). Details: 10 µM.
Method: Growth inhibition of the SN12C human tumor cell line is measured as a screen for anti-cancer activity. Cells are grown in 96 well plates and exposed to the test compound for 48 hours. Compounds are tested at a single concentration, which is 10^-5 M for most compounds. The reported endpoint is percent growth (GI% or GIPRCNT), where numbers from 0 - 100% represent growth inhibition, and numbers from -100% - 0 represent cell death. For example, a value of 40 represents 60% growth inhibition. A value of 0 means no net growth occurred over the course of the experiment. A value of -40 indicates 40% of cells at the beginning of the experiment died by the end of the experiment. A value of -100 means all cells are dead at the end of the experiment.
NCI-60 Human Tumor Cell Lines Screen was performed using the standard one-dose NCI protocol, which is described in more detail at https://dtp.cancer.gov/discovery_development/nci-60/default.htm.
Compounds with GIPRCNT values below 10 were considered active. Activity score was based on GIPRCNT using the following formula: […]
Score is 0 for GIPRCNT values of 100 or above, 50 for GIPRCNT values of 0, and 100 for GIPRCNT values of -100.
CCCCCCCCCCOC(c1ccccc1)c1ccccc1 was tested, and the growth was 102% (inactive). With C[C@]12CCC3c4ccc(O)cc4C[C@@H](CCCCCCCCCS(=O)CCCC(F)(F)C(F)(F)F)C3C1CC[C@@H]2O (stereo not given in full) the growth was 93.7% (inactive). Clc1ccc2c(c1)C(N1CCNCC1)=Nc1ccccc1O2 was tested, and the growth was 57.8% (inactive). With Cc1ccc(NCCN(C)CC(C)O)c2c(=O)c3ccc(Cl)cc3sc12 (stereo not given) the growth was 49.8% (inactive). CN(C)CCCSc1ccccc1NC1=C(Cl)C(=O)C(Nc2ccccc2SCCCN(C)C)=C(Cl)C1=O was tested, and the growth was -61.2% (active). In the case of N#Cc1cnn(C(=O)c2nn(-c3ccc(Cl)cc3)cc2O)c1N, the growth is reported as 26.5% (inactive). Cc1cccc(N=Cc2ccccc2O)c1C was tested, and the growth was 89.6% (inactive). With CN(C)CCC1(c2ccccc2)CCN(C)C1=O (stereo not given) the growth was 103% (inactive). For Cc1ccc(-n2c(C)nn3c(=O)c4c5c(sc4nc23)CN(C)CC5)cc1, the growth was 97.6% (inactive). In the case of O=S(=O)(Oc1ccc(-c2ccc3sccc3c2)cc1)c1ccccc1, the growth is reported as 97.7% (inactive). In the case of CCN1CCN(CCC(=O)Nc2cccc(-n3cc(-c4ccncc4)c(-c4ccc(Cl)c(OC)c4)n3)c2)CC1, the growth is reported as 38.8% (inactive). With COC(=O)c1c[nH]c2cc(OC(C)C)c(OC(C)C)cc2c1=O the growth was 108% (inactive). In the case of S=c1cnc2ccccc2[nH]1, the growth is reported as 104% (inactive). O=[N+]([O-])c1ccc(NCSc2ccc(Cl)cc2)cc1 was tested, and the growth was 86% (inactive). For COc1ccc(-c2cc(-c3ccccc3)nc(SCCCCCCC(=O)NO)n2)cc1, the growth was 79.6% (inactive). In the case of O=C(CCCCNC(=O)c1nc(-c2ccccc2)n(-c2ccccc2)n1)NO, the growth is reported as 77.9% (inactive). With CCOc1ccccc1/C=N\N=C(\N)N/N=C/c1ccccc1OCC the growth was 45.2% (inactive). O=C(CNc1nnc(-c2cccnc2SCc2ccccc2)s1)Nc1nc(Cl)cc(Cl)n1 was tested, and the growth was 103% (inactive). For CC(C)c1ccc(C(C)C(=O)N(CC2=C(C(C)c3ccccn3)c3ccccc3C2)C(C)C)cc1 (stereo not given), the growth was 34% (inactive). With CCCN1CN2C(=O)N3CN(CCC)CN4C(=S)N(C1)C2C34 (stereo not given) the growth was 100% (inactive). With COc1ccc(-c2nn(-c3cccc(Cl)c3)cc2-c2c(C#N)c(=O)n3[nH]c(-c4ccc(C)cc4)nc3c2C#N)cc1 the growth was 60.9% (inactive). In the case of COc1cc(NC(=O)C2=C(N3CCOCC3)/C(=C/c3ccc(Cl)cc3)CC2)cc(OC)c1OC, the growth is reported as 83.4% (inactive). For CC[C@@H](C(=O)[C@@H](C)[C@@H](O)[C@H](C)[C@@H]1O[C@@H]([C@@H](CC)C(=O)N(CC)CC)CC[C@@H]1C)C1O[C@]2(C=CC(=O)[C@]3(CC[C@@](C)([C@H]4CC[C@](O)(CC)[C@H](C)O4)O3)O2)[C@H](C)C[C@@H]1C (stereo not given in full), the growth was 16.8% (inactive). O=c1c(Br)ccc(Br)cc1Br was tested, and the growth was 4.44% (active). With O=c1cn[nH]c2ccc(Br)cc12 the growth was 105% (inactive). For COc1cc(C(=O)/C=C/c2c[nH]c3ccccc23)cc(OC)c1OC, the growth was 25.2% (inactive). In the case of O=C(CN(C1CCCCC1)C1CCCCC1)Nc1ccc(S(=O)(=O)c2ccc(NC(=O)CN(C3CCCCC3)C3CCCCC3)cc2)cc1, the growth is reported as 30.6% (inactive). In the case of CNC(=O)c1cn(C2CC2)c2cc(N3CCN(C(=O)c4cc(OC)c(OC)c(OC)c4)CC3)c(F)cc2c1=O, the growth is reported as 101% (inactive). CNC(=O)c1cn2c3c(c(N4CCN(C)CC4)c(F)cc3c1=O)OC[C@@H]2C was tested, and the growth was 104% (inactive). For O=C(N/N=C/c1c(Cl)cccc1Cl)c1ccccc1Nc1cccc(C(F)(F)F)c1, the growth was 92.6% (inactive). O=C1NC(=O)c2c(CCCSc3nc4ccccc4c(=O)n3CCc3ccccc3)cccc21 was tested, and the growth was 91.7% (inactive). With COc1ccc(-c2nn(-c3cccc(Cl)c3)cc2-c2nc(N)[nH]c(=O)c2C#N)cc1 the growth was 84.9% (inactive). CN(C)CCOc1cccc(NC2=C(Cl)C(=O)C(Nc3cccc(OCCN(C)C)c3)=C(Cl)C2=O)c1 was tested, and the growth was -76.3% (active). CN(C)c1nc(N)c2nccnc2n1 was tested, and the growth was 99.6% (inactive). In the case of Cc1ccc(NC(=O)N2CCCCC2)cc1[N+](=O)[O-], the growth is reported as 106% (inactive). COc1cc(-c2ccc(N=Nc3ccc4c(S(=O)(=O)O)ccc(N)c4c3O)c(OC)c2)ccc1N=Nc1ccc2c(S(=O)(=O)O)ccc(N)c2c1O was tested, and the growth was 123% (inactive). In the case of Cc1cc(C(C#N)c2ccc(Cl)cc2)c(Cl)cc1NC(=O)c1cc(I)cc(I)c1O (stereo not given), the growth is reported as 31% (inactive). O=C1c2ccccc2C(=O)c2c1ccc1c(=O)n(-c3ccccc3C(F)(F)F)nnc21 was tested, and the growth was 5.97% (active). C[n+]1c2ccccc2nc2ccccc21 was tested, and the growth was -27.8% (active). O=C(CSc1nnc(-c2cccnc2SCc2ccccc2)o1)Nc1nc(Cl)cc(Cl)n1 was tested, and the growth was 103% (inactive).
